SW480 rereplic – inducers of DNA re-replication in SW480 colon cancer cells; SW480 DNA re-replication, Hoechst DNA content imaging, 48 h; Potency, µM (doses to about 46.1 µM), for inactives: at the top dose re-replication activation, usual class: activators; hit rate 1.8% among 340,000; further: potency means the concentration at half of the fitted maximal effect; % of control where 0% means no effect; nearly all actives have a fitted effect of over 55% in size
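DNA re-replication was detected as more nuclei of elevated Hoechst intensity after 48 hr exposure to compound (23 nL pinned per well of 250 cells).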
ATXN viability – cell viability loss in ATXN counter-screen. S2 cells (HEK-293 line with an ATXN2-luciferase reporter) viability, CellTiter-Fluor protease fluorescence, 24 h. hit rate 0.49% among 400,000. AID 651635. Potency, µM (top dose mostly 56.7 µM), most hits filed as cytotoxic; further: potency means the concentration at half of the fitted maximal effect; nearly all actives have a fitted effect of over 40% in size
ATXN2 expr inh – ATXN2 expression inhibition | HEK-293 ATXN2-luciferase reporter, luminescence, 24 h | Potency, µM (titrated, usually from 57 µM), inactives show at the highest dose activity change, negative = inhibition, hits mostly inhibitors | hit rate 0.72% among 360,000; further: potency means the concentration at half of the fitted maximal effect; on the % scale 0 is the no-effect control and ±100 the full control effect; nearly all actives have a fitted effect of over 55% in size
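qHTS (up to 57 uM final) was run with 24 h compound exposure of reporter cells at 37 °C. Each well was multiplexed: SteadyGlo luminescence measured ATXN2-luciferase expression after a fluorogenic Gly-Phe-AFC viability readout (25 uM final).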
IL-1B inflam inh – inhibitors of inflammasome signaling (IL-1 beta secretion) | THP-1 LPS/ATP IL-1B secretion, AlphaLISA, 16 h; hits give low values | activity change, % at 57.5 µM | hit rate 4.7% among 360,000; in the data active means activity change below about -50%; inconclusive means mostly about -30% to -49%; further: on the % scale 0 is the no-effect control and ±100 the full control effect
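THP-1 cells pretreated 1 hr with compounds (up to 57.5 uM final), then stimulated with LPS (250 ng/mL final) plus ATP (1.25 mM final); secreted IL-1B measured by AlphaLISA after 16 hr, decreased signal indicating inhibition.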
MCF10A rereplic – induces DNA re-replication in MCF 10a normal breast cells. MCF 10A DNA re-replication, Hoechst nuclear intensity, 48 h. hit rate 2.9% among 350,000. AID 624296. Potency, µM (top dose mostly 46.1 µM), without a hit: at the highest dose activity, positive = re-replication, most hits filed as activators; further: potency means the concentration at half of the fitted maximal effect; % of control where 0% means no effect; nearly all actives have a fitted effect of over 50% in size
PINK1 modulator – PINK1 expression modulation; AID 624263; Potency, µM (doses to about 76.6 µM), for inactives: at the top dose activation (PINK1 increase), actives largely listed as activators; PINK1 immunofluorescence, high-content cytometry, 24 h; hit rate 0.2% among 410,000; active means well fitted activation curve with a large enough effect; inconclusive means small, poorly fitted or top-dose-only effect; cell line not stated here; further: potency means the concentration at half of the fitted maximal effect; % of control where 0% means no effect; nearly all actives have a fitted effect of over 65% in size
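Fluorescence from anti-PINK1 antibody, together with nuclear and cell stains, was scanned on a laser-scanning cytometer. Before staining, stable-line cells were incubated 24 hours with compounds at 5 concentrations; primary antibody 12 h at 10 degrees C.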
* = called active by the depositor; [ ] = remark or other dose. Shown are actives, neighbours in structure and some others; about 7.1% of the full set was active somewhere. Unless noted, the call rests on the fitted dose curve; in most records, active means well fitted curve in the direction sought with a large enough effect; inconclusive means small, poorly fitted or top-dose-only effect, or another doubt; inactive means no such curve, though single readings can be large; an effect the other way counts as inactive or inconclusive.

For Cc1cc(/C=C2\SC(=S)N(C)C2=O)c(C)n1-c1ccccc1O the results were SW480 rereplic 12µM*, ATXN viability inconclusive, ATXN2 expr inh -4%, IL-1B inflam inh -84*, MCF10A rereplic 13µM* and PINK1 modulator inconclusive.
For COc1cccc(NC(=S)N2CCN(C(c3ccccc3)c3ccccc3)CC2)c1 the results were SW480 rereplic -2%, ATXN viability inactive, ATXN2 expr inh -3%, IL-1B inflam inh -13, MCF10A rereplic -1% and PINK1 modulator -2%.
For Cc1ccc(C2=CC(c3ccc(N(C)C)cc3)n3nnnc3N2)cc1 (centres undefined) the results were SW480 rereplic inconclusive, ATXN2 expr inh 39%, IL-1B inflam inh 11, MCF10A rereplic 23µM* and PINK1 modulator 7%.
Screening Cc1c(Cc2ccccc2)sc(NC(=O)/C=C/c2cccc3ccccc23)c1C(N)=O returned SW480 rereplic inconclusive, ATXN viability inactive, ATXN2 expr inh -33%, IL-1B inflam inh 10, MCF10A rereplic 2.3µM* and PINK1 modulator 22%.
For CCC1CN(Cc2ccc(COC)o2)Cc2cc(OC)ccc2O1 (centres undefined) the results were ATXN viability inactive and PINK1 modulator 1%.
Screening CN(N)c1ccc2c(C(F)(F)F)cc(C(F)(F)F)nc2n1 returned SW480 rereplic -140%, ATXN viability inactive, ATXN2 expr inh 4%, IL-1B inflam inh -5, MCF10A rereplic 7% and PINK1 modulator -1%.
Screening NC(=S)n1[nH]c(-c2ccc([N+](=O)[O-])cc2)c(N=Nc2ccc(Cl)cc2)c1=O returned SW480 rereplic 17%, ATXN viability inactive, ATXN2 expr inh inconclusive, IL-1B inflam inh -92*, MCF10A rereplic -8% and PINK1 modulator 11µM*.
Screening CCCCOc1ccc(C(=O)Nc2ccc(CN3CCOCC3)cc2)cc1 returned SW480 rereplic inconclusive, ATXN viability inactive, ATXN2 expr inh -29%, IL-1B inflam inh -62*, MCF10A rereplic inconclusive and PINK1 modulator 2%.
Screening Cc1ccc(NC(=O)CCn2c(=O)c3cccn3c3ccccc32)c(Cl)c1 returned PINK1 modulator 3%.
For O=C(Nc1ccc(Cl)c(C(F)(F)F)c1)C1CCN(S(=O)(=O)c2cccc3nonc23)CC1 the results were ATXN viability inactive, ATXN2 expr inh -4% and PINK1 modulator inconclusive.
CN(CC(=O)Nc1ccc(Cl)c(Cl)c1)C(=O)C12CC3CC(CC(C3)C1)C2 was read as SW480 rereplic 2%, ATXN viability inactive, ATXN2 expr inh -12%, IL-1B inflam inh -54*, MCF10A rereplic inconclusive and PINK1 modulator inconclusive.
Screening CN(C)c1ccc(N/C=C/C(=O)C(C)(C)C)cc1 returned SW480 rereplic inconclusive, ATXN viability inactive, ATXN2 expr inh 56%, IL-1B inflam inh -98*, MCF10A rereplic inconclusive and PINK1 modulator 0%.
Screening COc1ccc(CCn2c(=N)c(C(=O)N3CCN(C)CC3)cc3c(=O)n4ccccc4nc32)cc1 returned SW480 rereplic 23µM*, ATXN viability inactive, ATXN2 expr inh -6%, IL-1B inflam inh -54*, MCF10A rereplic 9.2µM* and PINK1 modulator -1%.
`CC[C@]12c3[nH]c4ccccc4c3CCN1C(=O)C(CC(=O)NC/C=C(\C)CCC=C(C)C)C[C@@H]2C(=O)N1CCN(C(=O)c2ccco2)CC1` (some centres undefined) gave SW480 rereplic inconclusive, ATXN2 expr inh 0%, IL-1B inflam inh -53*, MCF10A rereplic inconclusive and PINK1 modulator 6%.
Screening COc1cccc2[nH]c3c(N4CCc5ccccc5C4)ncnc3c12 returned SW480 rereplic -2%, ATXN viability inactive, ATXN2 expr inh -35%, IL-1B inflam inh inconclusive, MCF10A rereplic inconclusive and PINK1 modulator 11%.
For Cc1ccc2c(c1)c1c(c(=O)n(-c3cccc(Cl)c3)c(=O)n1CC(=O)N1CCCC1)n2C the results were ATXN viability inactive, ATXN2 expr inh 9% and PINK1 modulator 1%.
`CC1=C(CC(=O)c2ccc(Cl)cc2)C(=O)c2ccccc2C1=O` gave SW480 rereplic 4.1µM*, ATXN viability inactive, ATXN2 expr inh 66%, IL-1B inflam inh 10, MCF10A rereplic 4.1µM* and PINK1 modulator 3%[38.3 µM].
Screening Cc1ccc(O)c(-c2n[nH]c3c2C(c2ccc(F)cc2)N(Cc2ccco2)C3=O)c1 (centres undefined) returned ATXN viability inconclusive, ATXN2 expr inh -30% and PINK1 modulator 4%.
`O=C(c1ccco1)N1N=C(c2ccc(Br)cc2)CC1c1ccco1` (centres undefined) gave SW480 rereplic -45%, ATXN viability inactive, ATXN2 expr inh -1%, IL-1B inflam inh -67*, MCF10A rereplic 1% and PINK1 modulator 4%.
`CCc1ccccc1OCC(=O)Nc1cc(S(=O)(=O)N2CCOCC2)ccc1N1CCCCC1` gave SW480 rereplic -5%, ATXN viability inactive, ATXN2 expr inh -15%, IL-1B inflam inh -26, MCF10A rereplic 4% and PINK1 modulator 4%.
For CCO[C@H]1OC(C(=O)NCc2nc3ccccc3[nH]2)=C[C@@H](c2csc3ccccc23)[C@@H]1CCCO the results were SW480 rereplic -3%, ATXN viability inconclusive, ATXN2 expr inh -3%, IL-1B inflam inh -13, MCF10A rereplic 5% and PINK1 modulator -2%.
O=C(c1ccc(Cl)c(S(=O)(=O)N2CCCCCC2)c1)N1CCN(c2ccccc2O)CC1 was read as SW480 rereplic -6%, ATXN viability inactive, ATXN2 expr inh -11%, IL-1B inflam inh -68*, MCF10A rereplic 18% and PINK1 modulator 0%.
CC(C)CCNC(=S)Nc1ccc([N+](=O)[O-])cc1 was read as SW480 rereplic inconclusive, ATXN viability inconclusive, ATXN2 expr inh inconclusive, IL-1B inflam inh -71*, MCF10A rereplic inconclusive and PINK1 modulator inconclusive.
For NC1CCc2ccc([N+](=O)[O-])cc21 (centres undefined) the results were PINK1 modulator 2%.
Cc1cccc(-c2noc(CN(C3CCCCC3)S(=O)(=O)c3ccc(F)cc3)n2)c1 was read as PINK1 modulator -1%.
Screening O=C(CCCl)Nc1nnc(SCC(=O)NC2CCCC2)s1 returned SW480 rereplic 8.2µM*, ATXN viability inactive, ATXN2 expr inh 19%, IL-1B inflam inh -88*, MCF10A rereplic 18µM* and PINK1 modulator 4%.

Screens: PubChem, National Center for Advancing Translational Sciences (NCATS)
